In PubChem BioAssay AID1159580 (chemical genetic matrix, 2015):
The whole screen tested about 5,500 compounds, of which about 2,000 (36%) were called active. Roughly 18% stayed inconclusive and do not appear here. Cut-off read from the data, not from the text of the source: active = normalized growth mostly below about 0.91 (no sharp cut-off); inconclusive = no clear call, values can overlap the other calls; inactive = mostly above about 0.92. The list shows a part of the results.

Experiment: chemical genetic growth profiling, strain panel (AID 1159580);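 note: tested at 20 µM; growth read once vehicle control cultures reached saturation at 30 °C; 1 = growth at the plate median or of vehicle wells; lower values mean less growth of the strain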
Conditions: growth OD

Measured: normalized growth

CC(=O)Nc1ccc(OC(=O)c2ccccc2O)cc1
active: S. cerevisiae deletion strains, locus YJR075W, strain HOC1, hits give low values 0.85 | S. cerevisiae deletion strains, locus YKL009W, strain mrt4, hits give low values 0.848 | S. cerevisiae deletion strains, locus YKR001C, strain vps1, hits give low values 0.794 | S. cerevisiae deletion strains, locus YLR221C, strain rsa3, hits give low values 0.871 | S. cerevisiae deletion strains, locus YLR320W, strain mms22, hits give low values 0.832 | S. cerevisiae deletion strains, locus YLR418C, strain cdc73, hits give low values 0.682 | S. cerevisiae deletion strains, locus YML032C, strain rad52, hits give low values 0.897 | S. cerevisiae deletion strains, locus YNL071W, strain lat1, hits give low values 0.809 | S. cerevisiae deletion strains, locus YNL233W, strain BNI4, hits give low values 0.832 | S. cerevisiae deletion strains, locus YNL248C, strain rpa49, hits give low values 0.862 | S. cerevisiae deletion strains, locus YNL307C, strain MCK1, hits give low values 0.576 | S. cerevisiae deletion strains, locus YNL322C, strain KRE1 (second series), hits give low values 0.888 | S. cerevisiae deletion strains, locus YOL006C, strain TOP1, hits give low values 0.463 | S. cerevisiae deletion strains, locus YOR184W, strain ser1, hits give low values 0.756 | S. cerevisiae deletion strains, locus YOR270C, strain vph1, hits give low values 0.635 | S. cerevisiae deletion strains, locus YOR290C, strain snf2, hits give low values 0.857 | S. cerevisiae deletion strains, locus YPL078C, strain atp4, hits give low values 0.83
inactive: S. cerevisiae deletion strains, locus YJR066W, strain TOR1, hits give low values 0.929 | S. cerevisiae deletion strains, locus YKL068W, hits give low values 0.96 | S. cerevisiae deletion strains, locus YKL085W, strain MDH1 (second series), hits give low values 0.95 | S. cerevisiae deletion strains, locus YKL085W, strain MDH1, hits give low values 0.95 | S. cerevisiae deletion strains, locus YKL160W, strain elf1, hits give low values 0.978 | S. cerevisiae deletion strains, locus YKL190W, strain CNB1, hits give low values 0.987 | S. cerevisiae deletion strains, locus YKR026C, strain gcn3, hits give low values 0.965 | S. cerevisiae deletion strains, locus YKR091W, strain srl3, hits give low values 0.962 | S. cerevisiae deletion strains, locus YLL001W, strain dnm1, hits give low values 0.96 | S. cerevisiae deletion strains, locus YLL026W, hits give low values 0.978 | S. cerevisiae deletion strains, locus YLL041C, strain sdh2, hits give low values 0.995 | S. cerevisiae deletion strains, locus YLR027C, strain aat2, hits give low values 0.992 | S. cerevisiae deletion strains, locus YLR039C, strain RIC1, hits give low values 0.676 | S. cerevisiae deletion strains, locus YLR058C, strain SHM2, hits give low values 0.941 | S. cerevisiae deletion strains, locus YLR102C, strain apc9, hits give low values 0.943 | S. cerevisiae deletion strains, locus YLR113W, strain HOG1, hits give low values 0.901 | S. cerevisiae deletion strains, locus YLR258W, strain gsy2, hits give low values 0.918 | S. cerevisiae deletion strains, locus YLR262C, strain YPT6 (second series), hits give low values 0.972 | S. cerevisiae deletion strains, locus YLR262C, strain YPT6, hits give low values 0.733 | S. cerevisiae deletion strains, locus YLR268W, strain sec22, hits give low values 0.894 | S. cerevisiae deletion strains, locus YLR330W, strain CHS5, hits give low values 0.959 | S. cerevisiae deletion strains, locus YLR342W, strain FKS1 (second series), hits give low values 0.938 | S. cerevisiae deletion strains, locus YLR342W, strain FKS1, hits give low values 1.01 | S. cerevisiae deletion strains, locus YLR357W, strain rsc2, hits give low values 0.929 | S. cerevisiae deletion strains, locus YLR370C, strain arc18, hits give low values 0.934 | S. cerevisiae deletion strains, locus YLR371W, strain rom2, hits give low values 0.952 | S. cerevisiae deletion strains, locus YLR384C, strain iki3, hits give low values 1 | S. cerevisiae deletion strains, locus YML016C, strain PPZ1, hits give low values 0.977 | S. cerevisiae deletion strains, locus YML120C, strain ndi1, hits give low values 0.951 | S. cerevisiae deletion strains, locus YML124C, strain tub3, hits give low values 0.955 | S. cerevisiae deletion strains, locus YMR058W, strain fet3, hits give low values 0.939 | S. cerevisiae deletion strains, locus YMR078C, strain ctf18, hits give low values 0.935 | S. cerevisiae deletion strains, locus YMR125W, strain sto1, hits give low values 0.982 | S. cerevisiae deletion strains, locus YMR129W, hits give low values 0.989 | S. cerevisiae deletion strains, locus YMR205C, strain PFK2, hits give low values 0.967 | S. cerevisiae deletion strains, locus YMR223W, strain ubp8, hits give low values 0.938 | S. cerevisiae deletion strains, locus YMR231W, strain pep5, hits give low values 1.01 | S. cerevisiae deletion strains, locus YMR307W, strain GAS1, hits give low values 0.707 | S. cerevisiae deletion strains, locus YNL067W, strain RPL9B, hits give low values 0.897 | S. cerevisiae deletion strains, locus YNL153C, strain GIM3, hits give low values 0.936 | S. cerevisiae deletion strains, locus YNL183C, strain NPR1, hits give low values 0.858 | S. cerevisiae deletion strains, locus YNL209W, strain ssb2, hits give low values 0.95 | S. cerevisiae deletion strains, locus YNL250W, strain rad50, hits give low values 0.978 | S. cerevisiae deletion strains, locus YNL271C, strain bni1, hits give low values 0.955 | S. cerevisiae deletion strains, locus YNL298W, strain CLA4, hits give low values 0.925 | S. cerevisiae deletion strains, locus YNR049C, strain mso1, hits give low values 0.964 | S. cerevisiae deletion strains, locus YNR052C, strain pop2, hits give low values 0.98 | S. cerevisiae deletion strains, locus YOL012C, strain htz1 0.544 | S. cerevisiae deletion strains, locus YOL147C, strain pex11, hits give low values 0.943 | S. cerevisiae deletion strains, locus YOR001W, strain rrp6, hits give low values 0.962 | S. cerevisiae deletion strains, locus YOR061W, strain CKA2, hits give low values 0.967 | S. cerevisiae deletion strains, locus YOR069W, strain VPS5, hits give low values 0.985 | S. cerevisiae deletion strains, locus YOR070C, strain gyp1, hits give low values 0.932 | S. cerevisiae deletion strains, locus YOR080W, strain dia2, hits give low values 1.02 | S. cerevisiae deletion strains, locus YOR083W, strain WHI5, hits give low values 0.928 | S. cerevisiae deletion strains, locus YOR106W, strain vam3, hits give low values 0.954 | S. cerevisiae deletion strains, locus YOR136W, strain idh2, hits give low values 0.948 | S. cerevisiae deletion strains, locus YOR144C, strain elg1, hits give low values 0.947 | S. cerevisiae deletion strains, locus YOR231W, strain MKK1, hits give low values 0.909 | S. cerevisiae deletion strains, locus YOR265W, strain rbl2, hits give low values 0.987 | S. cerevisiae deletion strains, locus YOR316C, strain cot1, hits give low values 0.947 | S. cerevisiae deletion strains, locus YPL051W, strain arl3, hits give low values 0.957 | S. cerevisiae deletion strains, locus YPL106C, strain sse1, hits give low values 0.926 | S. cerevisiae deletion strains, locus YPL240C, strain hsp82, hits give low values 0.973 | S. cerevisiae deletion strains, locus YPL241C, strain CIN2, hits give low values 0.977 | S. cerevisiae deletion strains, locus YPL256C, strain CLN2, hits give low values 0.881 | S. cerevisiae deletion strains, locus YPR119W, strain clb2, hits give low values 0.941 | S. cerevisiae deletion strains, locus YPR141C, strain kar3, hits give low values 0.967 | S. cerevisiae deletion strains, locus YPR163C, strain tif3, hits give low values 0.931 | S. cerevisiae deletion strains, locus YPR167C, strain met16, hits give low values 0.94 | S. cerevisiae deletion strains, strain wtn01, hits give low values 0.915 | S. cerevisiae strains, strain wild type, hits give low values 0.952
